# Bioassay records as filed in PubChem.
# Pf Dd2 growth: inhibitors of Plasmodium falciparum Dd2 growth; P. falciparum Dd2 growth, SYBR Green, 72 h; active compounds read low; activity change, % at 10 µM; hit rate 2.3% among 94,000; AID 1159554; in the data active = activity change below about -80%
# C diff HTS: blocks growth of Clostridium difficile | Clostridium difficile clinical isolate growth, OD600, 24 h; active compounds read low | growth activity, negative = inhibition, % at 16 µg/mL (by protocol) | hit rate 0.25% among 86,000;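 active = mean growth activity at or below -80% and every replicate also at or below -80%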;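 note: 0% = DMSO wells and -100% = levofloxacin 16 µg/mL wells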
# T cruzi growth-1: T. cruzi proliferation inhibition | T. cruzi beta-gal in NIH3T3, GalScreen luminescence, 90 h | inhibition, % at 8.34 µM | hit rate 5.9% among 77,000 | AID 624255;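 active = mean inhibition above about 93%, with at least 55% of replicates each passing it, limit read from the data, passing the limit was not always enough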
# T cruzi growth-2: blocks T. cruzi growth in NIH3T3 host cells; shares compounds with T cruzi growth-1; T. cruzi beta-gal in NIH3T3, GalScreen luminescence, 90 h; inhibition, % at 8.35 µM; hit rate 72% among 5,600;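 active = mean replicate inhibition above about 95% and at least 55% of replicates individually reaching it, limit read from the data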
# T cruzi growth-3: inhibitors of T. cruzi proliferation; shares compounds with T cruzi growth-1; T. cruzi beta-gal in NIH3T3, GalScreen luminescence, 90 h; inhibition, % at 2.09 µM; hit rate 21% among 5,600; AID 651740;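 active = mean inhibition above about 95%, with at least 55% of replicates also reaching it, limit read from the data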;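 note: plate controls were neutral control median for no effect and positive control median for full effect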
# NIH3T3 tox: NIH/3T3 (mouse) viability loss; NIH/3T3 viability, CellTiter-Glo ATP luminescence, 90 h; cytotoxicity (signal decrease), % at 8.35 µM; shares compounds with T cruzi growth-1; hit rate 14% among 5,600;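 active = mean signal decrease across replicates above about 35% based on untreated-well scatter, with enough replicates individually passing, limit read from the data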;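 note: 0% = median of neutral control wells and 100% = median of positive control wells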
# 3T3 cytotox 2: cytotoxicity in mouse NIH/3T3 fibroblasts; NIH/3T3 viability, CellTiter-Glo ATP luminescence, 90 h; hit rate 56% among 5,600; shares compounds with T cruzi growth-1; inhibition, % at 24.9 µM;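 active = mean loss of cell viability signal at or above a set limit, and enough replicates individually reaching it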;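 note: 0% = median of neutral control wells and 100% = median of positive control wells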
# Starred values were filed as active, the others as inactive; ? = inconclusive; nt = not tested or not shown; ! = not active in a repeat. The list is not random: actives were taken first. Their share in the collection is about 6.7%.
SMILES,Pf Dd2 growth,C diff HTS,T cruzi growth-1,T cruzi growth-2,T cruzi growth-3,NIH3T3 tox,3T3 cytotox 2
C[C@@H]1CN([C@H](C)CO)C(=O)c2c(c3ccccc3n2C)-c2ccccc2CO[C@H]1CN(C)C(=O)c1cc(Cl)cc(Cl)c1,-31,78,nt,nt,nt,nt,nt
C[C@@H]1CN([C@H](C)CO)C(=O)c2cc(C#C[C@@H](C)O)cnc2O[C@@H]1CN(C)Cc1ccccn1,41,2,-44,nt,nt,nt,nt
C[C@H]1CN([C@@H](C)CO)C(=O)Cc2cc(N(C)C)ccc2O[C@H]1CN(C)Cc1ccc(Oc2ccccc2)cc1,-10,-13,?,106*,114*,19,106*
C[C@@H](O)C#Cc1ccc([C@@H]2[C@H](CO)N3CCCCN(CC4CCOCC4)C[C@@H]23)cc1,-3,-7,-7,nt,nt,nt,nt
C[C@@H]1CN([C@H](C)CO)C(=O)c2ccccc2-c2ccccc2CO[C@@H]1CN(C)Cc1ccccc1,-16,nt,45,nt,nt,nt,nt
CCCC(=O)Nc1ccc2c(c1)C(=O)N(C)C[C@@H](OC)[C@H](C)CN(CCc1ccccc1)[C@@H](C)CO2,-28,1,-6,nt,nt,nt,nt
C[C@@H]1CCCCO[C@H](CN(C)Cc2ccncc2)[C@@H](C)CN([C@@H](C)CO)C(=O)c2cc(NC(=O)CCCN(C)C)ccc2O1,28,1,43,nt,nt,nt,nt
CC(C)CC#Cc1ccc2c(c1)O[C@@H](CN(C)C)[C@@H](C)CN([C@@H](C)CO)S2(=O)=O,-67,15,26,nt,nt,nt,nt
COc1ccc(CN(C)C[C@H]2OCCCC[C@H](C)Oc3ccc(NC(=O)Nc4ccc(F)cc4)cc3C(=O)N([C@H](C)CO)C[C@@H]2C)cc1,-2,2,44,nt,nt,nt,nt
O=C(O)C[C@H]1C[C@@H]2c3cc(NS(=O)(=O)c4ccc(F)cc4)ccc3O[C@@H]2[C@H](CO)O1,23,0,-30,nt,nt,nt,nt
COCC#Cc1ccc2c(c1)O[C@H](CN(C)Cc1cccnc1)[C@@H](C)CN([C@H](C)CO)S2(=O)=O,7,0,83,nt,nt,nt,nt
C[C@@H]1CN([C@@H](C)CO)C(=O)c2cc(NC(=O)Nc3ccc(C(F)(F)F)cc3)ccc2O[C@@H](C)CCCCO[C@@H]1CN(C)Cc1ccncc1,-57,-1,90,nt,nt,nt,nt
Cc1ccccc1-c1ccc([C@H]2[C@H]3CN(C(=O)NC4CCCC4)CCCCN3[C@H]2CO)cc1,-8,10,112*,105*,53,-11,55*
C[C@@H]1CCCCO[C@@H](CN(C)Cc2ccccc2)[C@H](C)CN([C@H](C)CO)C(=O)c2cc(NC(=O)NC3CCCCC3)ccc2O1,-56,0,?,107*,63,3,100*
CCCN1[C@@H]2c3ccc(C4=CCCC4)c(=O)n3C[C@@H]2[C@@H](CO)[C@@H]1C(=O)NCc1cccc(OC)c1,-8,5,101*,73,-36,20,?
COc1ccc2c3c(n(C)c2c1)[C@H](CO)N(C(=O)c1ccccc1)CC31CCN(C(C)=O)CC1,-36,-1,nt,nt,nt,nt,nt
O=C(c1ccc(F)cc1)N1CCCCN2[C@H](CO)[C@@H](c3ccc(/C=C/c4ccccc4)cc3)[C@H]2C1,-23,48,108*,103*,78,21,104*
C[C@@H]1CN([C@H](C)CO)C(=O)Cc2cc(NC(=O)Nc3ccc4c(c3)OCO4)ccc2O[C@H]1CN(C)C(=O)Nc1ccc(C(F)(F)F)cc1,-27,2,10,nt,nt,nt,nt
CO[C@H]1CN(C)C(=O)c2ccc(NC(C)=O)cc2OC[C@H](C)N(C(=O)C2CCCCC2)C[C@@H]1C,nt,nt,-3,nt,nt,nt,nt
C[C@@H]1CCCCO[C@@H](CN(C)C(=O)Nc2ccccc2)[C@@H](C)CN([C@H](C)CO)C(=O)c2cc(NC(=O)c3ccccc3)ccc2O1,8,nt,19,nt,nt,nt,nt
Cc1noc(C)c1S(=O)(=O)Nc1ccc2c(c1)C(=O)N([C@@H](C)CO)C[C@@H](C)[C@H](CN(C)Cc1ccc(C(F)(F)F)cc1)OCCCC[C@@H](C)O2,-46,nt,108*,103*,116*,-51,105*
CO[C@@H]1CN(C)C(=O)c2ccc(NC(=O)C3CCOCC3)cc2OC[C@H](C)N(C)C[C@@H]1C,-15,1,8,nt,nt,nt,nt
Cc1noc(C)c1NC(=O)N[C@@H]1C=C[C@@H](CC(=O)NCc2ccc(Cl)c(Cl)c2)O[C@@H]1CO,21,1,-23,nt,nt,nt,nt
CN(C)C(=O)c1ccc(-c2ccc3c(c2)[C@H]2[C@H](CCN2C(=O)Cc2ccccn2)[C@H](CO)N3C)cc1,-30,-6,90,nt,nt,nt,nt
C[C@@H]1CCCCO[C@@H](CN(C)Cc2ccc(C(F)(F)F)cc2)[C@H](C)CN([C@@H](C)CO)C(=O)c2cc(NC(=O)Nc3ccc(C(F)(F)F)cc3)ccc2O1,-65,19,?,102*,117*,25,-1
SMILES,Pf Dd2 growth,C diff HTS,T cruzi growth-1,T cruzi growth-2,T cruzi growth-3,NIH3T3 tox,3T3 cytotox 2
C[C@@H]1CCCCO[C@@H](CN(C)Cc2ccccc2)[C@H](C)CN([C@@H](C)CO)C(=O)c2cc(NC(=O)c3ccncc3)ccc2O1,4,-4,70,nt,nt,nt,nt
CO[C@H]1CN(C)C(=O)c2ccc(NC(=O)C3CC3)cc2OC[C@H](C)N(C(=O)c2cccnc2)C[C@H]1C,20,nt,-31,nt,nt,nt,nt
C[C@H]1CCCCO[C@H](CN(C)Cc2ccc(Cl)c(Cl)c2)[C@@H](C)CN([C@@H](C)CO)C(=O)c2cc(NC(=O)Nc3ccc4c(c3)OCO4)ccc2O1,-56,3,68,nt,nt,nt,nt
C[C@H](O)C#Cc1cnc2c(c1)C(=O)N([C@H](C)CO)C[C@@H](C)[C@@H](CN(C)Cc1cccc(F)c1)O2,17,1,11,nt,nt,nt,nt
N#C[C@H]1[C@@H](c2ccc(C#CC3CC3)cc2)[C@@H](CO)N1C(=O)Nc1ccc(F)cc1,33,-1,34,nt,nt,nt,nt
C[C@@H]1CN([C@@H](C)CO)C(=O)c2cc(C#CCN(C)C)cnc2O[C@H]1CN(C)Cc1ccc(-c2ccccc2)cc1,-61,1,102*,109*,116*!,40*,104*
Cn1c(=O)n2n(c1=O)[C@H](C1CC1)C=C1CN3[C@@H]([C@H](Cc4ccccc4)OC(=O)[C@@H]3Cc3ccccc3)[C@@H]12,nt,-4,nt,nt,nt,nt,nt
O=C1CN(S(=O)(=O)Cc2ccccc2)C[C@@H]2[C@H](c3ccc(C#Cc4ccccc4)cc3)[C@H](CO)N12,-37,-6,nt,nt,nt,nt,nt
COc1ccccc1NC(=O)Nc1ccc2c(c1)C(=O)N(C)C[C@@H](OC)[C@H](C)CN(Cc1ccccc1Cl)[C@H](C)CO2,-67,0,109*,108*,113*,10,8
